Reference: publication PMC5540273 (PLoS ONE, 2017)
pKd: −log10 of the molar value.

Test system: TYK2(JH2domain-pseudokinase)
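Note: kd values determined as follow-up on hits from a single-replicate KINOMEscan panel screen.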

SMILES	pKd
Nc1ncnc2[nH]c(-c3ccccc3)nc12 [AH5015]	7.02
COc1ccc2nc(-c3cccc(C)n3)nc(Nc3ccncc3)c2c1 [GSK204919]	5.70
Cc1csc(-c2nc(Nc3ccncc3)c3ccccc3n2)n1 [GW869640]	6.28

Test system: ULK3

SMILES	pKd
COc1cc(Nc2nccc(N3CCC(NC(=O)Nc4cc(C)ccc4C)C3)n2)cc(OC)c1OC (stereo not shown) [GSK1379762]	5.37
COc1ccc(CNC(=O)NC2CCN(c3ccnc(Nc4cc(OC)c(OC)c(OC)c4)n3)C2)cc1 (stereo not shown) [GSK1379748]	6.26
COc1ccccc1-c1ccc2c(NC(=O)C3CC3)n[nH]c2n1 [SB-711239]	< 5.00

Test system: T1, VPS34
T1 construct: gene PIK3C3

SMILES	pKd
Cc1nnc(-c2ccc3occ(-c4ccc(S(C)=O)cc4)c3c2)[nH]1 (stereo not shown)	7.21
Cc1cccc(-c2nc(-c3ccc(S(C)(=O)=O)cc3)sc2-c2ccnc(NCCc3ccccc3)c2)c1	5.08
O=c1cc(N2CCOCC2)nc2n(Cc3cccc(Cl)c3Cl)ccn12 [GSK2286295]	8.68
Cc1c(Cn2ccn3c(=O)cc(N4CCOCC4)nc23)cccc1C(F)(F)F [GSK2289044]	7.19
CS(=O)(=O)c1ccc(-c2c(-c3ncn[nH]3)sc(N3CCOCC3)c2C#N)cc1	6.96

Test system: T2, YSK4
T2 construct: gene MAP3K19

SMILES	pKd
NC(=O)c1nnc2ccccc2c1N	6.52
O=C(Nc1n[nH]c2nc(-c3nccs3)c(Br)cc12)C1CC1 [SB-742251]	6.68
Cc1ccc(NC(=O)Nc2cccc(Cl)c2)cc1-c1ccc(C(=O)Nc2ccncc2)cc1 [GSK1398468]	7.21
Cn1ccc2ncnc(Oc3ccc(NC(=O)Nc4ccccc4)cc3)c21	6.77
Nc1ncnc2[nH]c(-c3ccccc3)nc12 [AH5015]	6.57
Cc1cc(-c2ccc3c(c2)CC[C@@H](N[C@@H](C)c2ccccc2)C3)cnc1N.Cl [GW412617]	5.62
O=C(O)COc1ncnc2cc(-c3ccc4[nH]ncc4c3)sc12	7.70
O=C(Nc1ccccc1)Nc1cccc(Oc2ccc3nccn3n2)c1	6.57
